HEK cytotox = cytotoxic compounds in HEK 293 cells. Potency, µM (highest dose often 115 µM), most hits filed as inhibitors. HEK 293 viability, ATP luminescence (CellTiter-Glo), 48-72 h. 94,000 compounds, 6.6% hits. AID 1345083; further: nearly all actives have a fitted effect of over 60% in size
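HEK 293 seeded at 250 cells/well receive compound via pintool. After 48 or 72 hr at 37 degree Celsius, 5% CO2 and 95% humidity, CellTiter-Glo is dispensed and luminescence read following 10 min at room temperature.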
hNpr1 antagonist = antagonists of human natriuretic peptide receptor Npr1 | AID 1347048 | P16066 | Potency, µM (highest dose often 46.3 µM), hits mostly inhibitors | 76,000 compounds, 1.6% hits | HEK293 hNpr1 GloSensor cGMP, ANP-stimulated luminescence; calls by dose curve; further: nearly all actives have a fitted effect of over 60% in size
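Compound pre-incubated 30 min at room temperature on GloSensor-loaded HEK293 cells stably carrying hNpr1 and the pGS-40F cGMP biosensor. Stimulation uses hNppA at 0.1 nM final; luminescence is taken at baseline and 20 min post-agonist.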
Luciferase inh = Photinus pyralis luciferase inhibition; 76,000 compounds, 2.5% hits; Potency, µM (top dose mostly 115 µM), usual class: inhibitors; purified P. pyralis luciferase, luminescence, biochemical; P08659; further: nearly all actives have a fitted effect of over 65% in size
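Purified 10nM P. pyralis luciferase with 10uM D-luciferin and 10uM ATP in 50mM Tris acetate pH 7.5, 10mM Mg acetate, 0.01% Tween-20, 0.05% BSA. qHTS titration; luminescence read by CCD imager.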
NIH3T3 tox = kills NIH 3T3 cells; 94,000 compounds, 4.3% hits; Potency, µM (highest dose often 96.7 µM), hits mostly inhibitors; AID 1345082; NIH 3T3 viability, CellTiter-Glo ATP luminescence, 48-72 h; further: nearly all actives have a fitted effect of over 55% in size
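ATP-dependent luminescence (CellTiter-Glo) served as the viability signal for NIH 3T3 cells treated with compound for 48 or 72 hr at 37 °C.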
A number is an active result; . = inactive; ? = inconclusive; / = no result given. Hits are enriched below; roughly 11% of the tested compounds scored in any of these assays. Unless noted, the call rests on the fitted dose curve; in most records, active means well fitted curve in the direction sought with a large enough effect; inconclusive means small, poorly fitted or top-dose-only effect, or another doubt; inactive means no such curve, though single readings can be large; an effect the other way counts as inactive or inconclusive.

SMILES	HEK cytotox	hNpr1 antagonist	Luciferase inh	NIH3T3 tox
Cc1noc(C)c1-c1cnc(Nc2ccncc2)c2c1CCO2	?	.	.	?
Cc1ccc(-c2cc(N3CCC(CNC(=O)c4ccc[nH]4)CC3)n[nH]2)cc1	?	.	?	?
O=C(NCc1ccc(F)c(F)c1)c1cn2cc(-c3ccc(C(F)(F)F)cc3)sc2n1	56µM	/	/	45µM
CC(=O)NCCC1CCN(C(=O)Nc2ccc(C)c(F)c2)CC1	.	.	5µM	.
COc1ccc(-n2c(=O)c(C(=O)NCCSC)nc3cccnc32)cc1	.	/	/	.
CCCc1noc(-c2cn(C3CCN(C(=O)c4ccc(OC)c(F)c4)CC3)nn2)n1	.	.	.	.
COCCN1CCCCCC(O)c2cc(C(=O)N3CCN(c4cccc(OC)c4)CC3)ccc21 (stereo not given)	40µM	.	.	?
Fc1ccc(-c2ccc3ncc(Nc4ccccn4)n3n2)cc1	89.1µM	.	.	?
CCOC(=O)CN1C(=O)CCN(C(=O)c2ccc(F)cc2)CC(OC)c2ccccc21 (stereo not given)	?	/	/	.
O=C(C1CCCN1C(=O)c1ccc(Cl)nc1)N1CCC(N2Cc3ccccc3C2=O)CC1 (stereo not given)	.	/	/	.
CCCNC(=O)N1CCCCCC1CN1CCC(C)CC1 (stereo not given)	.	/	/	.
Fc1ccccc1Nc1cnc2ccc(-c3ccccc3)nn12	100µM	.	.	?
COc1ccc(-c2cc(N3CCC(NC(=O)COc4cccc(C)c4)CC3)n[nH]2)cc1	?	?	.	40µM
Cc1nc(-c2ccc(Cl)cc2)n(CC(=O)Nc2cccc(C(F)(F)F)c2)c(=O)c1CCO	40µM	.	.	?
O=C(NCc1nnc2c(-c3nc(C4CC4)no3)cccn12)c1nccc2ccccc12	?	.	.	44.7µM
COc1ccccc1-c1[nH]nc2ncc(-c3ccc(C)cc3)nc12	?	.	.	.
CN(c1cc(=O)c2ccnc(-c3cccc(CO)c3)c2o1)C1CCOCC1	.	.	.	25µM
CC(C)CCN1CCCC2(C1)C(=NC1CCCC1)NC(=O)N2c1cccnc1 (stereo not given)	?	/	/	7.08µM
Cc1cc(C)cc(-c2ccc(CN3CCCC(N[S+](C)(=O)[O-])C3)cc2)c1 (stereo not given)	40µM	/	/	?
O=C(NC1CCN(CCn2nc3n(c2=O)CCCC3)C1)c1ccccn1 (stereo not given)	.	/	/	.
COc1ccc(F)cc1-c1cccc(C(=O)NCCNC(=O)c2ccc(C)cc2)c1	?	/	/	.
Cc1ccc2nc(NC(=O)Cn3nc4c(cc3=O)CCCCC4)sc2c1	?	.	35.5µM	.
Cn1c(CNC(=O)C2(C)CCCCC(=O)N2)nc2ccccc21 (stereo not given)	45µM	.	.	40µM
Fc1ccccc1-c1noc(N2CCCCC2)n1	?	10µM	1.6µM	?
Cn1cc(-c2nc(N3CCOCC3)cc3c2CN(CC2CC2)C3=O)cn1	.	.	.	10µM
SMILES	HEK cytotox	hNpr1 antagonist	Luciferase inh	NIH3T3 tox
COc1ccc(C(=O)N2CCC3(CC2)NC(=O)N(c2ccccc2Cl)N3)cc1	?	.	.	?
O=C(NC1CCCN(c2cc(-c3ccc(Cl)cc3)[nH]n2)C1)c1ccc(Br)o1 (stereo not given)	45µM	.	.	?
CCCn1cc2c3c(cccc31)CN(C(=O)c1cccc(C#N)c1)CC2	?	.	.	?
Cc1nc(CN2C[C@H](C(=O)NCc3cccc(F)c3)C[C@@H]2c2ccc(F)cc2)cs1	89µM	.	.	?
CC(C)CNC(=O)c1coc(COc2ccc3c(c2)C(c2ccccc2)N(C(=O)C(C)C)CC3)n1 (stereo not given)	?	.	.	40µM
O=C(CC(c1cccc2c1OCO2)c1c[nH]c2ccccc12)NCc1ccccc1 (stereo not given)	?	.	.	?
O=C(Nc1ccc(Cl)cc1)NC1CCN(Cc2cccc(-c3cccs3)c2)CC1	20µM	/	/	12.6µM
Cc1ccc(C)c(NC(=O)CN2C(=O)NC(c3ccc(Cl)cc3)C3=C2COC3=O)c1 (stereo not given)	?	.	.	?
Cc1cc(-c2cc3c(cn2)CN(Cc2ccc(F)c(F)c2)CCN3)ccn1	71µM	.	40µM	?
NC(=O)[C@@H]1C[C@H](Oc2ccccc2)CN1C(=O)Cc1ccccc1	.	/	/	.
O=C1CCN(C(=O)CCCc2ccccc2)CCCCCCN1	.	.	.	.
O=C(Cc1c[nH]c2ncc(-c3ccccc3)cc12)Nc1cccnc1	70.8µM	.	.	28.2µM

Source: PubChem BioAssay
